# Measurements taken from PubChem BioAssay (NCI).
# This is part of a sample that, as a whole, favours compounds with a hit. Of some 79,000 tested, about 15% had one in any assay. Values without a mark were called inactive. Active and inactive are the calls of the source. Rule as the data show it: active = growth inhibition above about 70%; inactive = the rest.
# Legend:
# [1] = NCI Yeast Anticancer Drug Screen. Data for the rad50 strain (AID 155);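 also: 0% = growth of vehicle-only cultures of the same strain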; details: S. cerevisiae rad50 strain growth inhibition, hits give high values
# Outline: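 Compounds were tested on a yeast strain with an engineered DNA damage repair alteration; the reported value is growth inhibition normalised to vehicle treatment.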
# [2] = NCI Yeast Anticancer Drug Screen. Data for the mec2-1 strain (AID 157); details: S. cerevisiae mec2-1 strain, hits give high values
# Outline: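 mec2-1 yeast strain, carrying an alteration in DNA damage repair or cell cycle control, was exposed to compounds; growth inhibition was measured relative to vehicle-treated controls.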
# [3] = NCI Yeast Anticancer Drug Screen. Data for the sgs1 mgt1 strain (AID 161);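 also: 0% = growth of cultures given vehicle only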; details: S. cerevisiae sgs1 mgt1 strain, hits give high values
# Outline: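 Growth of a repair-deficient yeast mutant was monitored after compound treatment and expressed as inhibition relative to vehicle-treated cultures.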
# [4] = NCI Yeast Anticancer Drug Screen. Data for the cln2 rad14 strain (AID 165);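 also: 0% = growth equal to vehicle treated cultures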; details: S. cerevisiae cln2 rad14 strain, hits give high values
# Outline: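 Yeast carrying cln2 and rad14 alterations (cell cycle control and DNA damage repair) were exposed to compounds. Growth inhibition was measured against vehicle-treated controls.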
# [5] = NCI Yeast Anticancer Drug Screen. Data for the bub3 strain (AID 167); details: S. cerevisiae bub3 mutant strain, hits give high values
# Outline: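 Growth of a checkpoint-deficient yeast mutant is measured after compound exposure. Values represent inhibition relative to vehicle.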
# [6] = NCI Yeast Anticancer Drug Screen. Data for the mlh1 rad18 strain (AID 175); details: S. cerevisiae mlh1 rad18 strain growth inhibition, hits give high values
# Outline: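 Growth inhibition of the yeast strain was measured after compound exposure and expressed relative to vehicle-treated controls. The strain carries defined defects in DNA damage repair.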
# [7] = at 5.0 µM (retest, dose inferred, filed as 0.5)
# [8] = at 50.0 µM (retest, dose inferred, filed as 5.0)
SMILES,"growth inhibition [1, 7]","growth inhibition [1, 8]",growth inhibition ([1]; at 50.0 µM),"growth inhibition [2, 7]","growth inhibition [2, 8]",growth inhibition ([2]; at 50.0 µM),"growth inhibition [3, 7]","growth inhibition [3, 8]",growth inhibition ([3]; at 50.0 µM),"growth inhibition [4, 7]","growth inhibition [4, 8]",growth inhibition ([4]; at 50.0 µM),"growth inhibition [5, 7]","growth inhibition [5, 8]",growth inhibition ([5]; at 50.0 µM),"growth inhibition [6, 7]","growth inhibition [6, 8]",growth inhibition ([6]; at 50.0 µM)
CCCCCCCCS(=O)(=O)Nc1ccccc1,11%,98% (active),99.3% (active),0%,99% (active),99.2% (active),6%,99% (active),99.3% (active),4%,99% (active),99.4% (active),4%,99% (active),99.1% (active),-5%,61%,99.1% (active)
C=C1C(O)C2(O)OCC34C(CC5C(C)=CC(=O)C(O)C5(C)C23)OC(=O)C(OC(=O)C/C=C/CCCCCCCC)C14 (configuration not stated),85% (active),98% (active),92.2% (active),87% (active),99% (active),93% (active),75% (active),99% (active),92.8% (active),87% (active),99% (active),92% (active),84% (active),99% (active),91.5% (active),93% (active),99% (active),90.7% (active)
CN(C)CCOc1cc2c(c3ccccc13)-c1ccccc1C2=O,93% (active),99% (active),99.7% (active),14%,99% (active),99.3% (active),20%,100% (active),99.4% (active),12%,96% (active),99% (active),6%,99% (active),99.6% (active),21%,100% (active),99.1% (active)
CCC(CC)=NNc1ccc([N+](=O)[O-])cc1,7%,96% (active),98.4% (active),15%,95% (active),97.7% (active),8%,97% (active),97.8% (active),10%,94% (active),95.3% (active),4%,42%,97.9% (active),11%,97% (active),97.2% (active)
CC(N1CCOCC1)C(O)(c1ccccc1)c1ccccn1 (configuration not stated),3%,10%,-19.4%,-1%,-15%,-35.9%,-4%,-15%,-32.6%,24%,-1%,60.2%,-2%,-15%,-42.4%,4%,19%,2.75%
COc1ccc2cc(C3CCCC3(C)CC(=O)O)ccc2c1 (configuration not stated),7%,11%,57.2%,11%,10%,39.9%,4%,8%,62.1%,3%,7%,11.1%,2%,2%,3.85%,1%,9%,64.5%
Cc1nc(-c2ccccc2)nc2c1nc(C(C)C)n2Nc1ccccc1,-2%,20%,94.1% (active),-3%,41%,57.6%,0%,25%,73.8% (active),-9%,33%,64.8%,3%,35%,80.8% (active),-4%,37%,78.5% (active)
O=C(c1c(F)c(F)c(F)c(F)c1F)N1CCN(C(=O)c2c(F)c(F)c(F)c(F)c2F)C1=S,0%,91% (active),88.2% (active),15%,81% (active),88.7% (active),8%,94% (active),90.9% (active),8%,88% (active),85.3% (active),-7%,86% (active),85.3% (active),32%,92% (active),91.2% (active)
CN(C)c1ccc(/C=C(\C#N)c2cccc(Cl)c2)cc1,1%,-8%,16.7%,-1%,1%,18%,4%,12%,10.8%,-3%,-25%,69.4%,5%,14%,13.7%,-3%,-11%,-4.75%
Cn1cnc([N+](=O)[O-])c1Sc1ccc(Cl)cc1,16%,93% (active),93.8% (active),8%,92% (active),76.9% (active),11%,98% (active),90.9% (active),2%,61%,42.2%,0%,92% (active),83.2% (active),5%,97% (active),90.3% (active)
NC(=S)NNC(=O)c1cccnc1,4%,78% (active),-5.1%,1%,39%,-5.95%,2%,46%,45.6%,5%,75% (active),-31.4%,2%,82% (active),0.15%,-1%,68%,50.8%
Cc1cccc(C)c1NC(=O)CSC(N)=O,4%,22%,72.2% (active),-1%,24%,65%,0%,22%,87.2% (active),5%,-1%,56.1%,4%,42%,75.5% (active),7%,26%,73.2% (active)
Cc1ccc2nc(-c3ccc(N)cc3)sc2c1,9%,42%,75% (active),-2%,8%,34.5%,-2%,7%,43.9%,-8%,-6%,15%,14%,68%,72.5% (active),-1%,19%,41.3%
Oc1cc2ccccc2cc1O,6%,90% (active),95.5% (active),5%,77% (active),86% (active),2%,88% (active),93.8% (active),3%,90% (active),92.4% (active),5%,92% (active),96.1% (active),5%,93% (active),96% (active)
O=C(CC(=O)c1ccccc1NC1=Cc2ccccc2C(=O)C1=O)C(=O)NC1=C(Cl)C(=O)c2ccccc2C1=O,36%,92% (active),88% (active),21%,82% (active),86.2% (active),14%,86% (active),85.7% (active),16%,66%,82.7% (active),14%,94% (active),84.9% (active),37%,90% (active),86.2% (active)
O=S(=O)(Nc1ccccn1)c1ccc(N=Cc2c3ccccc3nc3cc(Cl)ccc23)cc1,2%,27%,98.8% (active),5%,18%,85.8% (active),1%,1%,99.2% (active),4%,-17%,97.5% (active),9%,6%,57.6%,5%,6%,98.2% (active)
O=[N+]([O-])c1ccccc1NC1CCN(CCCC2(c3ccc(F)cc3)OCCO2)CC1,11%,96% (active),99% (active),7%,94% (active),98% (active),16%,99% (active),98.6% (active),9%,94% (active),93.3% (active),10%,97% (active),41.4%,11%,94% (active),98.7% (active)
Clc1ccc(CN2COc3c(ccc4cccnc34)C2)cc1,1%,36%,97.1% (active),-2%,65%,64.5%,-1%,97% (active),99.4% (active),1%,97% (active),77.5% (active),-4%,85% (active),77.5% (active),2%,95% (active),93% (active)
COc1ccc(-n2cc(-c3ccc(Cl)cc3)c3c(N)ncnc32)cc1,20%,99% (active),95.6% (active),23%,99% (active),94.6% (active),63%,99% (active),98.2% (active),13%,25%,87.1% (active),0%,3%,91% (active),20%,99% (active),88% (active)
